Peg3 prom inh – inhibitors of Peg3 promoter | HeLa PEG-Prom luciferase reporter, luminescence, overnight | inhibition, % at 20 µM | actives 1.7% (n = 360,000) | AID 588405;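 active = inhibition of at least 50% at 20 µM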
KKLEB tox – reduces viability of KKLEB cystic fibrosis airway cells; KKLEB CF airway cells viability, ATPlite luminescence, overnight; hits give low values; cells stimulated with P. aeruginosa culture filtrate; activity change (cytotoxicity), % at 5 µM; actives 0.36% (n = 360,000); AID 602141;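 active = corrected activity change at or below -50% at 5 µM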
TRPM1 prom inh – reduces MITF-dependent TRPM1 promoter luciferase signal; SK-MEL-5 TRPM1 promoter luciferase, 24 h; inhibition, % at 12.5 µM; actives 0.83% (n = 330,000);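 active = mean inhibition across replicates of 60% or more, whatever share of single replicates reaches that level; inconclusive = some that reach 60%, reason not given; inactive = mean inhibition across replicates below 60%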
CF NFkB inh – cystic fibrosis NF-kB activation inhibition; inhibition, % at 5 µM; AID 588850; actives 0.86% (n = 360,000); KKLEB NF-kB-GFP reporter, PAF-induced, GFP fluorescence overnight;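 active = at least 50% inhibition at 5 µM, scaled per plate between neutral and stimulator controls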;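 also: PAF is a Pseudomonas aeruginosa culture filtrate used as stimulus; plate controls were PAF-stimulated DMSO wells for no effect and unstimulated DMSO wells for full effect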
HIF-2a inh – HIF-2a inhibition. AID 624352. inhibition, % at 18.8 µM. 786-0 RCC cells HIF-2a reporter, luciferase luminescence, overnight. actives 0.72% (n = 360,000);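 active = inhibition of the luminescence signal of 40% or more relative to plate controls, in a single-dose primary screen at 18.75 µM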
Shn3 3UTR inh – inhibitors of Schnurri-3 3'UTR reporter in osteoblasts; actives 0.52% (n = 360,000); inhibition, % at 12.5 µM; Clone20 osteoblast Shn3 3'UTR firefly luciferase, 24 h; AID 588674;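 active = mean inhibition of at least 75% with every replicate also reaching 75%; inconclusive = mean inhibition at least 75% but some replicate below; inactive = mean inhibition below 75%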;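 also: 0% = median of neutral control wells and 100% = pilot-screen positive control compound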
* hit, by the source's call; ? = inconclusive; . = not tested or not shown. Only some compounds are listed: those with a hit (about 2.8% of all), similar ones and a draw of the others.

SMILES	Peg3 prom inh	KKLEB tox	TRPM1 prom inh	CF NFkB inh	HIF-2a inh	Shn3 3UTR inh
O=C(Nc1ncc([N+](=O)[O-])s1)c1ccccc1Br	-158.2	-3.8	-31.7	36.9	-211.6	-2.6
CCc1c(C)nc2ncnn2c1NCCc1ccccc1	-17.6	11.2	15.1	21.1	-24.1	60.3
C=CC[C@H](CC(=O)N(CCO)Cc1ccccc1)C(=O)N[C@@H](COC(=O)[C@@H](CC=C)Cc1ccc(F)cc1)Cc1c[nH]c2ccccc12	60.2*	7.3	0.5	7.4	-36.9	-11.6
Cc1nc2sc(-c3ccccc3)cc2c(=O)n1-n1cccc1	-293.4	2.2	-109.4	-2.6	-261.0	-32.0
CCOc1cc2[nH]c(=O)n(Cc3ccc(C(=O)NCCCN4CCC(C)CC4)cc3)c(=O)c2cc1OCC	82.2*	-3.3	-10.6	-11.3	16.8	-9.4
CCOC(=O)Cn1ccc(NC(=O)COc2ccc(F)cc2)n1	13.5	-14.6	1.0	-7.7	2.9	-7.2
CC(C)Oc1ccc(C2CC(=O)N(c3cccc(/C=C/C(=O)O)c3)C2=O)cc1 (configuration not stated)	-8.3	-9.6	-2.9	6.7	9.0	-50.7
Cc1cn(CC(=O)NCc2ccccc2)c(=O)[nH]c1=O	8.6	-6.0	5.9	18.1	3.7	-5.2
CC(=O)CSc1ccc(-c2nc3ccccc3[nH]2)cn1	-117.9	-18.1	-1.5	-4.3	-76.9	-65.3
COc1cccc(Nc2nc(C(N)Cc3ccc(C(F)(F)F)cc3)cs2)n1 (configuration not stated)	99.5*	-11.7	.	4.6	12.9	9.0
COc1cc(/C=C/C(=O)OCC(=O)N2CCCC2)ccc1OCC#N	6.8	-3.4	5.3	-3.2	6.4	1.0
O=C(O)CSc1cc(NS(=O)(=O)c2ccc(Cl)cc2)c2ccccc2c1O	30.0	-20.7	36.1	81.0*	16.9	9.6
CN1C2=CC=CC=CC2=[N+](C)C12C([N+](=O)[O-])=CC(=[N+]([O-])[O-])C=C2[N+](=O)[O-] (configuration not stated)	30.0	-16.3	69.9*	16.9	0.3	3.5
FC(F)(F)c1cc(C(F)(F)F)c2ccc(N3CCN(c4ccc(Cl)cc4)CC3)nc2n1	12.7	-24.1	-9.7	4.1	5.2	-1.0
COc1ccc2cc1Oc1ccc(cc1)C[C@H]1c3c(cc(OC)c4c3Oc3c(ccc5c3[C@H](C2)N(C)CC5)O4)CCN1C	99.7*	-87.6*	91.3*	87.2*	21.0	-33.4
Cc1cc(NC(=O)CSc2nnc(C)n2-c2ccccc2C)no1	5.1	6.4	2.3	-13.9	4.9	-4.4
CC(=O)Nc1cccc(C(=O)/C=C/c2ccc[nH]2)c1	-112.1	4.3	-45.9	3.4	-121.8	-17.6
C[C@@H]1CN([C@@H](C)CO)C(=O)c2cccc(NC(=O)Nc3ccc(F)cc3)c2O[C@@H]1CN(C)Cc1ccc(Oc2ccccc2)cc1	38.2	-13.7	37.3	10.9	-3.3	37.6
CCc1ccc(OCC(=O)NC(NC(=S)Nc2ccc(Cl)cc2)C(Cl)(Cl)Cl)cc1 (configuration not stated)	51.6*	-15.5	30.4	27.4	14.6	86.3*
NNC(=O)C(Cc1cnc[nH]1)NC(=O)OCc1ccccc1 (configuration not stated)	-6.7	-4.6	-0.6	-13.1	13.4	-4.9
Cc1cc(C(=O)COc2cccnc2[N+](=O)[O-])c(C)n1-c1ccccc1	72.5*	0.4	68.3*	8.7	74.3*	90.3*
CCCCCCCC(=O)Nc1ccc(C(=O)N/N=C/c2cccc([N+](=O)[O-])c2)cc1	101.3*	-31.2	72.4*	34.1	8.1	39.2
N#Cc1cnc2nc(SCc3ccccc3)nn2c1	-209.0	4.6	-58.8	-5.1	-208.6	-99.5
CCn1c2ccccc2c2nnc(SCCCn3c(=O)[nH]c4ccccc43)nc21	50.1*	-0.2	1.7	-20.0	27.2	6.2
COc1ccc(NC(=O)c2ccc3c(c2)NC(=O)CS3)cc1	-134.8	-17.4	-50.7	7.9	-168.0	-36.1
O=C(Nc1ccc(NC(=O)c2cc3ccccc3o2)cc1)c1ccco1	62.7*	5.5	-6.3	-11.6	-47.6	-0.4
CCN1C(=O)C(CC(=O)Nc2ccc(Br)cc2)N(CCCc2ccccc2)C1=S (configuration not stated)	57.6*	-2.9	10.2	0.6	-4.6	40.3
O=C(/C=C/c1ccccc1)c1ccc2ccccc2c1	77.5*	7.9	-51.6	-23.7	-219.9	-61.2

Screening results deposited in PubChem by several laboratories.
